Screens from PubChem.
Shown are actives, neighbours in structure and some others; about 19% of the full set was active somewhere.
Pf growth 96h = inhibits malaria parasite growth, 96 h; Potency, µM (series often up to 28.7 µM), without a hit: at the top dose activity change, negative = inhibition, usual class: inhibitors; AID 504834; 6.9% of 320,000 active; P. falciparum luciferase reporter growth, 96 h; further: potency means the concentration at half of the fitted maximal effect; on the % scale 0 is the no-effect control and ±100 the full control effect
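96 h incubation, 37 C, 5% CO2, of luciferase-reporter P. falciparum-infected RBCs (2% hematocrit, 0.05% parasitemia final) with test compounds; endpoint luminescence.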
Pf growth 48h = P. falciparum growth inhibition at 48 hours (one generation) | P. falciparum luciferase growth in erythrocytes, 48 h | AID 504832 | 5.9% of 310,000 active | Potency, µM (top dose mostly 28.7 µM), for the others: at the top dose activity change, negative = inhibition, most hits filed as inhibitors; further: potency means the concentration at half of the fitted maximal effect; on the % scale 0 is the no-effect control and ±100 the full control effect
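A one-generation exposure of luciferase-tagged malaria parasites in RPMI 1640/Albumax erythrocyte culture, 37 C and 5% CO2. Inhibition is inferred from decreased luminescence after adding detection reagent.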
CHX counter = affects cycloheximide protein synthesis inhibition readout, counter-screen | AID 2314 | 12% of 300,000 active | max response, % | cell reporter, cycloheximide protein synthesis inhibition counterscreen; in the data active means max response mostly above about 13%, no sharp cut-off; inactive means mostly below about 14%; further: read at 38.3 µM for the half of the compounds with a filed dose; 0% is about no effect
SARS PLpro yeast-1 = inhibitors of SARS-CoV papain-like protease in yeast; 0.19% of 330,000 active; S. cerevisiae expressing SARS-CoV PLpro, growth rescue; Potency, µM (highest dose often 32.9 µM), inactives show top-dose activity, positive = growth rescue, hits mostly activators; AID 485353; calls by dose curve; further: potency means the concentration at half of the fitted maximal effect; 0% is about no effect; nearly all actives have a fitted effect of over 55% in size
AMA1 RON2 block = AMA1-RON2 (P. falciparum) interaction inhibition. Potency, µM (titrated, usually from 58.2 µM), inactives show at the top dose activity change, negative = inhibition, most hits filed as inhibitors. 0.2% of 360,000 active. AlphaScreen AMA1-biotinylated RON2 peptide binding;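 further: potency means the concentration at half of the fitted maximal effect; 0% = vehicle wells and -100% = peptide control; nearly all actives have a fitted effect of over 45% in size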
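AMA1 (3D7) with his tag at 25 nM final met compounds first, then biotinylated RON2 peptide at 25 nM; detection used donor plus acceptor beads, 10 µg/mL apiece, read by AlphaScreen after 30 min at room temperature.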
Shiga inhibitor = Shiga toxin inhibition; Vero cells, Shiga toxin protein synthesis inhibition reporter; inhibition, % at 38.7 µM; 9.2% of 290,000 active; in the data active means inhibition mostly above about 28%, no sharp cut-off; inactive means mostly below about 43%; further: 0% is about no effect
SARS PLpro yeast-2 = Inhibits SARS-CoV PLP in yeast, hit validation; shares compounds with SARS PLpro yeast-1; yeast expressing SARS-CoV PLpro, growth phenotype rescue; calls only; 19% of 1,000 active; call rule not given here
* hit, by the source's call; i = inactive; ? = inconclusive; . = no result given; + = active, no number; [ ] = dose if it differs, or a comment. Unless noted, the call rests on the fitted dose curve; in most records, active means well fitted curve in the direction sought with a large enough effect; inconclusive means small, poorly fitted or top-dose-only effect, or another doubt; inactive means no such curve, though single readings can be large; an effect the other way counts as inactive or inconclusive.

SMILES	Pf growth 96h	Pf growth 48h	CHX counter	SARS PLpro yeast-1	AMA1 RON2 block	Shiga inhibitor	SARS PLpro yeast-2
CCc1nc(Cl)c(C#N)c2c1CCCC2	?	15%	-9	4µM*	-19%	-14	i
Oc1ccc(Br)cc1/C=N/N1CCN(Cc2ccccc2)CC1	39%	19%	-3	-3%	?	3	.
Cc1ccc(OCC(=O)N/N=C\c2c(C)[nH]n(-c3ccccc3)c2=O)c([N+](=O)[O-])c1	?	-27%	-5	5.6µM*	36%	-1	+
Cc1cccc(Oc2ccccc2NS(=O)(=O)c2ccc(CCC(=O)O)cc2)c1	-2%	-13%	.	2.2µM*	-8%	.	i
COc1ccccc1-c1ccc2c(c1)C(C)(Cc1ccc(OC(F)(F)F)cc1)C(=O)N2 (stereo not drawn)	.	.	.	.	6%	.	.
COc1cccc(/C=N/NC(=O)C(=O)N/N=C/c2cccc(OC)c2O)c1O	0%	0%	9	?	?	-9	+
Cc1cc(SC#N)cc(C)c1NC(=O)CCl	58%	-11%	2	.	4%	4	i
O=C(OCc1cc(=O)n2ccsc2n1)c1ccc(OC(F)F)cc1	6%	46%	.	-3%	5%	.	.
O=C(Nc1nc2ccccc2n1CCN1CCOCC1)c1cn(-c2ccccc2)nc1-c1ccccc1	?	10µM*	7	?	29%	-12	?
Cc1cc(C(=O)N2CCC(Cc3ccccc3)CC2)c(C)o1	19%	?	-3	19%	-2%	-6	.
CC1CCN(c2nc3c(c(=O)[nH]c(=O)n3C)n2CC(C)CSc2nnnn2-c2ccccc2)CC1 (stereo not drawn)	?	?	-2	-19%	0%	-13	.
COC1=C2C[C@@H](C)C[C@H](OC)[C@H](O)[C@@H](C)/C=C(\C)[C@H](OC(N)=O)[C@@H](OC)/C=C\C=C(/C)C(=O)NC(=CC1=O)C2=O	.	.	8	.	.	-1	.
C[C@H](CO)N1C[C@H](C)[C@@H](CN(C)Cc2ccc(C(=O)O)cc2)Oc2c(NC(=O)Cc3ccccc3)cccc2C1=O	.	.	.	11µM*	3%	.	i
CCCC(=O)Nc1ccc(Br)cn1	-27%	.	5	5%	14%	20	.
COc1cccc(/C=N/NC(=O)c2cc(-c3cccn3C)n[nH]2)c1O	?	?	10	7.1µM*	14%	1	?
CCCCc1nnc(NC(=O)c2oc3ccccc3c2C)s1	66%	31%	.	3%	12%	.	.
COc1cccc(/C=N/Nc2ncnc(Cl)c2N)c1O	2.6µM*	1.7µM*	55*	4.5µM*	-19%	40*	i
O=C(COC(=O)/C=C/c1cccc(C(F)(F)F)c1)NCc1ccco1	-6%	10%	.	2%	23%	.	.
Cc1ccc(S(=O)(=O)NC(C(=O)Oc2cc3oc(=O)cc(C)c3cc2Cl)C(C)C)cc1 (stereo not drawn)	-25%	-5%	-6	22µM*	6%	-9	?
CCCC(=O)Nc1cc(-c2nn(C)c(=O)c3ccccc23)ccc1N1CCCCC1	.	.	.	.	6%	.	.
O=C(Nc1ccc(NC(=O)c2ccco2)cc1)c1ccc2c(c1)OCO2	-16%	.	1	?	0%	12	+
CC1(C(=O)NS(=O)(=O)c2cccc(Cl)c2)CCN1C(=O)COc1ccc(Cl)cc1 (stereo not drawn)	.	.	.	.	0%	.	.
COc1cc([N+](=O)[O-])cc(/C=N/NC(=O)c2ccc(C)nc2)c1O	?	33%	9	8.9µM*	-27%	-12	?
O=C(O)C1CCCCC1C(=O)Nc1ccc(S(=O)(=O)N2CCCC2)cc1 (stereo not drawn)	17%	23%	6	1%	-17%	3	.
Cc1cc(C)nc(N2CCC(C(=O)Nc3ccc4c(c3)OCO4)CC2)n1	5%	48%	-1	0%	30%	-7	.
SMILES	Pf growth 96h	Pf growth 48h	CHX counter	SARS PLpro yeast-1	AMA1 RON2 block	Shiga inhibitor	SARS PLpro yeast-2
Cc1cccc(NC(=O)NCC(c2cccnc2)N2CCOCC2)c1 (stereo not drawn)	?	-3%	1	18µM*	7%	-4	i
COc1ccc2c(c1)OC[C@H]1[C@H]2N2C(=O)CN(CC3CCCO3)C(=O)[C@@]2(C)[C@H]1c1ccccc1 (stereo partly drawn)	?	?	.	0%	18%	.	.
COc1cccc(OCc2nnc(SCC(=O)NCc3ccco3)n2C)c1	9%	-15%	8	-3%	-11%	-26	.
O=c1cccc2n1CC1CC2CN(Cc2ccc3c(c2)OCO3)C1 (stereo not drawn)	-18%	.	-2	?	17%	-7	?
CCOC(=O)C(Cc1ccccc1)C(=O)Nc1cccc(C)c1 (stereo not drawn)	?	16%	15	22µM*	-2%	22	i
O=P(CCC(F)(F)F)(CCC(F)(F)F)CCC(F)(F)F	-10%	.	-5	11%	-1%	-14	.
COc1cc([N+](=O)[O-])cc(/C=N/NC(=O)C(C)Nc2cccc(C)c2)c1O (stereo not drawn)	-11%	20%	-2	?	72%	-7	?
COc1ccc(CCn2c(C)cc(C(=O)CCl)c2C)cc1OC	?	?	-2	10µM*	-11%	-24	+
COc1ccccc1NCC(=O)N/N=C/C=C/c1ccccc1	-1%	-6%	17	?	38%	18	i
O=C(Nc1cccc([N+](=O)[O-])c1)c1ccc([N+](=O)[O-])o1	.	.	.	.	-5%	.	.
CCS(=O)(=O)N1CCC(N2CCC(C)CC2)CC1	18%	7%	1	3%	-15%	-6	.
COc1ccccc1CCn1cnc2c3cc(C)ccc3n(C)c2c1=O	?	?	2	-1%	-8%	16	.
CCOc1ncccc1C(=O)OCC(=O)Nc1ccc2c(c1)CCC2	.	.	.	?	10%	.	i
CCOc1ccc(Oc2ccc(-c3nnc(-c4ccccc4)o3)cc2[N+](=O)[O-])cc1	32%	?	13	-1%	15%	32	.
O=C(Nc1cccc(Cl)c1)C1CCCN(C2=NS(=O)(=O)c3ccccc32)C1 (stereo not drawn)	-23%	?	.	-1%	0%	.	.
CNC(=O)C1(C)C=CC2(CCCCC2)N1C(=O)OC (stereo not drawn)	.	.	.	.	-1%	.	.
COc1cccc(N2C(=NC(=O)C3CCCO3)SC3CS(=O)(=O)CC32)c1 (stereo not drawn)	?	-56%	-2	4%	0%	-7	.
CCCCN(C(=O)c1cccc(S(=O)(=O)N2CCCCC2)c1)C1CCS(=O)(=O)C1 (stereo not drawn)	?	-4%	-4	17%	10%	-2	.
CCC(C)NS(=O)(=O)c1cc2c3c(c1)CCN3C(=O)CC2 (stereo not drawn)	12%	9%	-5	0%	-12%	-12	.
